Where “and” joins values, the source holds several entries; their conditions need not be identical. Equal values may be shown once. The panel holds about 83,000 compounds, 20% with a hit somewhere; the sample as a whole holds those more often.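 For each line, cells grew in 96-well plates with the test compound present at a single concentration for 48 hours.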 Calls of active or inactive are those of the source. How the source made its calls: active means growth percent below 10; inactive means the rest.
What was measured:
Test in all cases: NCI-60 one-dose screen, 48 h (100 = growth as untreated, 0 = no growth, -100 = all killed)
NCI-H23 lung = tested on: NCI-H23 lung
NCI-H226 lung = tested on: NCI-H226 lung
NCI-H322M lung = tested on: NCI-H322M lung
HOP-62 NSCLC = tested on: HOP-62 NSCLC
NCI-H460 lung = tested on: NCI-H460 lung
HOP-92 NSCLC = tested on: HOP-92 NSCLC
NCI-H522 lung = tested on: NCI-H522 lung
A549/ATCC NSCLC = tested on: A549/ATCC NSCLC
786-0 renal = tested on: 786-0 renal
DU-145 prostate = tested on: DU-145 prostate

Measured: growth

Oc1cc[c]([Hg][Cl])cc1
inactive: NCI-H23 lung; 10 µM unless noted 87.8% | NCI-H226 lung; 10 µM unless noted 113% | NCI-H322M lung; 10 µM unless noted 93.4% | HOP-62 NSCLC; 10 µM unless noted 123% | NCI-H460 lung; 10 µM unless noted 88.8% | HOP-92 NSCLC; 10 µM 161% | A549/ATCC NSCLC; 10 µM unless noted 99.3% | 786-0 renal; 10 µM unless noted 102% | DU-145 prostate; 10 µM unless noted 94.3%
active: NCI-H522 lung; 10 µM unless noted -47%

CC[C@@]1(O)C(=O)OCc2c1cc1n(c2=O)Cc2cc3ccccc3nc2-1
active: NCI-H23 lung; 10 µM unless noted -26.7% | NCI-H226 lung; 10 µM unless noted -54% | NCI-H322M lung; 10 µM unless noted -19.4% | HOP-62 NSCLC; 10 µM unless noted -10.3% | NCI-H460 lung; 10 µM unless noted -25.8% | NCI-H522 lung; 10 µM unless noted -49% | A549/ATCC NSCLC; 10 µM unless noted -21.1% | 786-0 renal; 10 µM unless noted -18.5% | DU-145 prostate; 10 µM unless noted -31.9%

C[C@]12CC[C@H](O)CC1=CC[C@@H]1[C@@H]2CC[C@]2(C)C(=O)CC[C@@H]12
inactive: NCI-H23 lung; 10 µM unless noted 96% | NCI-H226 lung; 10 µM unless noted 102% | NCI-H322M lung; 10 µM unless noted 91% | HOP-62 NSCLC; 10 µM unless noted 96.4% | NCI-H460 lung; 10 µM unless noted 108% | NCI-H522 lung; 10 µM unless noted 48% | A549/ATCC NSCLC; 10 µM unless noted 106% | 786-0 renal; 10 µM unless noted 92.6% | DU-145 prostate; 10 µM unless noted 122%

C[C@H]1CCC/C=C/[C@@H]2C[C@H](O)C[C@H]2[C@H](O)/C=C/C(=O)O1
inactive: A549/ATCC NSCLC; 10 µM unless noted 13.1%
active: NCI-H23 lung; 10 µM unless noted -1.79% | NCI-H226 lung; 10 µM unless noted -36.3% | NCI-H322M lung; 10 µM unless noted 5.77% | HOP-62 NSCLC; 10 µM unless noted 4.67% | NCI-H460 lung; 10 µM unless noted 8.73% | NCI-H522 lung; 10 µM unless noted -43.6% | 786-0 renal; 10 µM unless noted -37.3% | DU-145 prostate; 10 µM unless noted -7.84%

CC1=C2C(=O)[C@H]3[C@@H](CC=C4C[C@@H](O)CC[C@@]43C)[C@@H]2CC[C@]12O[C@@H]1C[C@H](C)CN[C@H]1[C@H]2C
inactive: NCI-H23 lung; 10 µM unless noted 106% | NCI-H226 lung; 10 µM unless noted 95.3% | NCI-H322M lung; 10 µM unless noted 86.4% | HOP-62 NSCLC; 10 µM unless noted 50.9% | NCI-H460 lung; 10 µM unless noted 100% | A549/ATCC NSCLC; 10 µM unless noted 89.7% | 786-0 renal; 10 µM unless noted 127% | DU-145 prostate; 10 µM unless noted 151%

CC1=C(CO)C2=C(C)C3(CC3)[C@@](C)(O)C(=O)C2=C1
active: NCI-H23 lung; 10 µM unless noted -18.2% | NCI-H226 lung; 10 µM unless noted -28.6% | NCI-H322M lung; 10 µM unless noted -24.9% | HOP-62 NSCLC; 10 µM unless noted -36% | NCI-H460 lung; 10 µM unless noted -1.95% | NCI-H522 lung; 10 µM unless noted -81.7% | A549/ATCC NSCLC; 10 µM unless noted 2.23% | 786-0 renal; 10 µM unless noted -21.3% | DU-145 prostate; 10 µM unless noted -20.1%

COC1=C(C)C(=O)C2=C(C1=O)C(CO)N1C(C#N)C3CC4C(C1C2N1CCOC41)N3C (stereo not drawn)
active: NCI-H23 lung; 10 µM unless noted -45.1% | NCI-H226 lung; 10 µM unless noted -14.5% | NCI-H322M lung; 10 µM unless noted -23.7% | HOP-62 NSCLC; 10 µM unless noted -42% | NCI-H460 lung; 10 µM unless noted -14.9% | NCI-H522 lung; 10 µM unless noted -83.2% | A549/ATCC NSCLC; 10 µM unless noted -3.64% | 786-0 renal; 10 µM unless noted -21.9% | DU-145 prostate; 10 µM unless noted 1.67%

CC[C@](O)(C(=O)O)c1cc2n(c(=O)c1CO)Cc1cc3ccccc3nc1-2
active: NCI-H23 lung; 10 µM unless noted -22.8% | NCI-H226 lung; 10 µM unless noted -27.8% | NCI-H322M lung; 10 µM unless noted -5.59% | HOP-62 NSCLC; 10 µM unless noted 1.05% | NCI-H460 lung; 10 µM unless noted -6.64% | HOP-92 NSCLC; 10 µM -39% | NCI-H522 lung; 10 µM unless noted -50.6% | A549/ATCC NSCLC; 10 µM unless noted -5.92% | 786-0 renal; 10 µM unless noted -21.9% | DU-145 prostate; 10 µM unless noted -30.7%

CCCCCCCCCCCC1CCCC(C)N1 (stereo not drawn)
inactive: NCI-H23 lung; 10 µM unless noted 71.4% | NCI-H226 lung; 10 µM unless noted 94.8% | NCI-H322M lung; 10 µM unless noted 127% | HOP-62 NSCLC; 10 µM unless noted 86.5% | NCI-H460 lung; 10 µM unless noted 87.9% | HOP-92 NSCLC; 10 µM 15.8% | A549/ATCC NSCLC; 10 µM unless noted 97.2% | 786-0 renal; 10 µM unless noted 67.3% | DU-145 prostate; 10 µM unless noted 92.4%
active: NCI-H522 lung; 10 µM unless noted -8.02%

COc1ccccc1/C=C(/C)[N+](=O)[O-]
inactive: NCI-H23 lung; 10 µM unless noted 88.3% and 90.8% | NCI-H226 lung; 10 µM unless noted 100% and 105% | NCI-H322M lung; 10 µM unless noted 92.7% and 92.2% | HOP-62 NSCLC; 10 µM unless noted 109% and 83.1% | NCI-H460 lung; 10 µM unless noted 87.3% and 107% | HOP-92 NSCLC; 10 µM 96.5% | NCI-H522 lung; 10 µM unless noted 50% and 84.5% | A549/ATCC NSCLC; 10 µM unless noted 93.3% and 76.9% | 786-0 renal; 10 µM unless noted 82.2% and 101% | DU-145 prostate; 10 µM unless noted 27.7% and 107%

COc1ccc(OC)c(/C=C/[N+](=O)[O-])c1
active: NCI-H23 lung; 10 µM unless noted 6.9% | NCI-H460 lung; 10 µM unless noted -4.3% | HOP-92 NSCLC; 10 µM -18% | NCI-H522 lung; 10 µM unless noted -64.1% | 786-0 renal; 10 µM unless noted -75.2%
inactive: NCI-H226 lung; 10 µM unless noted 11.8% | NCI-H322M lung; 10 µM unless noted 69.6% | HOP-62 NSCLC; 10 µM unless noted 10.5% | A549/ATCC NSCLC; 10 µM unless noted 28.1% | DU-145 prostate; 10 µM unless noted 19.8%

COc1cccc2c1cc([N+](=O)[O-])c1c(C(=O)O)cc3c(c12)OCO3
inactive: NCI-H23 lung; 10 µM unless noted 56.4% and 93% | NCI-H226 lung; 10 µM unless noted 79.8% and 107% | NCI-H322M lung; 10 µM unless noted 50.4% and 99% | HOP-62 NSCLC; 10 µM unless noted 82.4% and 101% | NCI-H460 lung; 10 µM unless noted 33.5% and 106% | HOP-92 NSCLC; 10 µM 84% | NCI-H522 lung; 10 µM unless noted 35% and 63.9% | A549/ATCC NSCLC; 10 µM unless noted 76.6% and 116% | 786-0 renal; 10 µM unless noted 77.3% and 98.8% | DU-145 prostate; 10 µM unless noted 15.6% and 118%

S=C(SSC(=S)N1CCCCC1)N1CCCCC1
inactive: NCI-H23 lung; 10 µM 101% | NCI-H226 lung; 10 µM 104% | NCI-H226 lung; 100 µM 10.4% | NCI-H322M lung; 10 µM 102% | NCI-H322M lung; 100 µM 32% | HOP-62 NSCLC; 10 µM 110% | HOP-62 NSCLC; 100 µM 37.6% | NCI-H460 lung; 10 µM 91.9% | HOP-92 NSCLC; 10 µM 101% | NCI-H522 lung; 10 µM 87% | A549/ATCC NSCLC; 10 µM 93.3% | A549/ATCC NSCLC; 100 µM 26.1% | 786-0 renal; 10 µM 98.7% | DU-145 prostate; 10 µM 107%
active: NCI-H23 lung; 100 µM -5.33% | NCI-H460 lung; 100 µM -2.57% | HOP-92 NSCLC; 100 µM 9.88% | NCI-H522 lung; 100 µM -44.2% | 786-0 renal; 100 µM -3.71% | DU-145 prostate; 100 µM 9.68%

Cc1ccc(C(=O)OC(C(=O)O)C(OC(=O)c2ccc(C)cc2)C(=O)O)cc1 (stereo not drawn) (tested in a mixture with another compound)
inactive: NCI-H23 lung; 10 µM unless noted 41.4% | NCI-H226 lung; 10 µM unless noted 51.1% | NCI-H322M lung; 10 µM unless noted 83.2% | HOP-62 NSCLC; 10 µM unless noted 66.1% | NCI-H460 lung; 10 µM unless noted 52.4% | HOP-92 NSCLC; 10 µM 17.7% | NCI-H522 lung; 10 µM unless noted 52.6% | A549/ATCC NSCLC; 10 µM unless noted 71% | 786-0 renal; 10 µM unless noted 46% | DU-145 prostate; 10 µM unless noted 76%
